Compound activity deposited in PubChem by National Center for Advancing Translational Sciences (NCATS).
VACV Venus inh – vaccinia inhibition (Venus reporter); 330,000 tested, 0.46% active; Potency, µM (highest dose often 36.5 µM), inactives show top-dose activity change, negative = inhibition, usual class: inhibitors; Vaccinia virus Venus reporter expression, fluorescence; calls by dose curve; tested in A549 cells; also: nearly all actives have a fitted effect of over 30% in size
Marburg entry inh – Marburg virus entry inhibition; Marburg virus pseudotyped entry inhibition, cell reporter; Potency, µM (top dose mostly 37.8 µM), inactives show at the top dose activity change, negative = inhibition, usual class: inhibitors; 300,000 tested, 1.8% active; AID 540276; calls by dose curve; tested in HEK293 cells
VACV mCherry inh – inhibitors of vaccinia virus infection (mCherry reporter signal); Vaccinia virus mCherry reporter infection, fluorescence; Potency, µM (series often up to 36.5 µM), inactives show top-dose activity change, negative = inhibition, usual class: inhibitors; 310,000 tested, 0.63% active; calls by dose curve; tested in A549 cells; also: nearly all actives have a fitted effect of over 35% in size
FMDV inh – blocks foot and mouth disease virus | FMDV antiviral cell-based qHTS | Potency, µM (series often up to 57.9 µM), without a hit: at the top dose activity change, negative = inhibition, usual class: inhibitors | 410,000 tested, 1.2% active | AID 1159524; calls by dose curve; tested in HEK293T cells; also: read-out not given here; nearly all actives have a fitted effect of over 45% in size
Lassa entry inh – blocks Lassa virus binding to or entry into cells. Lassa virus pseudotype entry inhibition, cell reporter. Potency, µM (titrated, usually from 37.9 µM), for the others: at the highest dose activity change, negative = inhibition, usual class: inhibitors. 300,000 tested, 1.2% active. AID 540256; calls by dose curve; tested in HEK293 cells; also: nearly all actives have a fitted effect of over 50% in size
* hit, by the source's call; ! = repeats disagree; [ ] = remark or other dose. In the library only some 3.2% were active in any assay of this set; here they are far more common. % is scaled to controls: 0 for no effect and ±100 for the full control effect; potency is read from the fitted curve at half-maximal effect.

What do the screens show for `CCC1CCCCN1S(=O)(=O)c1ccc(NC(=O)c2cccs2)cc1` (stereo not given)?
VACV Venus inh: -9%; Marburg entry inh: -2%; VACV mCherry inh: -13%; FMDV inh: -19%; Lassa entry inh: 5.2µM*

How did OC[C@H]1O[C@@H](O[C@H]2[C@H](O)[C@@H](O)[C@H](O)O[C@@H]2CO)[C@H](O)[C@@H](O)[C@@H]1O do in these assays?
VACV Venus inh: 0%; VACV mCherry inh: inactive; FMDV inh: 2%

Results for C=C(C)COc1ccc(-c2[nH]ncc2Oc2cccc(OC)c2)c(O)c1 ?
VACV Venus inh: inconclusive; Marburg entry inh: -30%; VACV mCherry inh: inconclusive; FMDV inh: 23%; Lassa entry inh: 1.6µM*

Results for COc1ccccc1N1CCN(c2nc(CNC(=O)c3cc(C)oc3C)nc3ccccc23)CC1 ?
VACV Venus inh: -5%; VACV mCherry inh: -13%; FMDV inh: -23%

How did O=C1NC(=O)N(Cc2ccc(F)cc2)C(=O)/C1=C/c1cccs1 do in these assays?
VACV Venus inh: -2%; Marburg entry inh: -22%; VACV mCherry inh: inactive; FMDV inh: 32µM*; Lassa entry inh: -4%

Results for CCCCn1c(SCC(=O)N2CCC(C)CC2)nc2ccsc2c1=O ?
Marburg entry inh: 8.2µM*; FMDV inh: inconclusive; Lassa entry inh: 14%

How did COc1cccc(CN(C)C(=O)c2ccc(NC(=O)CC3SC(N4CCCCC4)=NC3=O)cc2)c1OC (stereo not given) do in these assays?
FMDV inh: -3%

How did Cc1ccc(-c2csc3ncnc(Sc4nnc(CN5CCCCCC5=O)o4)c23)cc1 do in these assays?
Marburg entry inh: inconclusive; FMDV inh: 14µM*; Lassa entry inh: inconclusive

Results for CCCn1c(NCc2ccccc2NS(=O)(=O)c2ccc(C)cc2)nc2ccccc21 ?
VACV Venus inh: inconclusive; Marburg entry inh: 6.3µM*; VACV mCherry inh: inconclusive; FMDV inh: 15%; Lassa entry inh: inconclusive

What do the screens show for `CCC(C)(C)n1nnnc1C(c1cc2cc(C)ccc2[nH]c1=O)N1CCCc2ccccc21` (stereo not given)?
VACV Venus inh: -6%; Marburg entry inh: -10%; VACV mCherry inh: -15%; FMDV inh: -11%; Lassa entry inh: -2%

Results for CC(C(=O)Nc1ccc([N+](=O)[O-])cc1)N1CCN(C/C=C/c2ccccc2)CC1 (stereo not given) ?
VACV Venus inh: -28%; Marburg entry inh: 13µM*; VACV mCherry inh: -29%; FMDV inh: 28µM*; Lassa entry inh: 8%

What do the screens show for `CCN1CCN(CC(=O)n2c3c(c4ccccc42)CC(C)CC3)CC1` (stereo not given)?
VACV Venus inh: -17%; Marburg entry inh: inconclusive; FMDV inh: -23%; Lassa entry inh: -26%

What do the screens show for `O=C(O)Cc1coc2ccc3ccccc3c12`?
VACV Venus inh: -12%; Marburg entry inh: 7%[46.1 µM]; VACV mCherry inh: inactive; FMDV inh: -6%; Lassa entry inh: 0%[46.1 µM]

How did COc1ccc(N2CCN(c3ccc(NC(=O)NN)cc3)CC2)cc1 do in these assays?
VACV Venus inh: -21%; Marburg entry inh: 2%; VACV mCherry inh: -3%; FMDV inh: -11%; Lassa entry inh: -7%

What do the screens show for `Cc1ccc(-c2cc(C(=O)NCCCN3CCCC3)c3ccccc3n2)cc1C`?
VACV Venus inh: -21%; Marburg entry inh: 11µM*; VACV mCherry inh: inactive; FMDV inh: -15%; Lassa entry inh: inconclusive

What do the screens show for `CCCCCCC(C)(C)c1cc(OC)c2c(c1)OC(C)(C)[C@@H]1CC=C(C)C[C@@H]21`?
FMDV inh: -19%

Results for C=CC[C@@H](CC(=O)N[C@H](CO)Cc1ccccc1)C(=O)N[C@H](COC(=O)[C@@H](CC=C)CC(=O)OC(C)(C)C)Cc1c[nH]c2ccccc12 ?
VACV Venus inh: 13µM*; VACV mCherry inh: 22µM*; FMDV inh: inconclusive

What do the screens show for `C=C1C=C(C(F)(F)F)n2ncc(C(=O)NCc3ccc(F)cc3)c2N1`?
VACV Venus inh: -14%; VACV mCherry inh: 0%

What do the screens show for `CC(C)C(=O)NC(c1ccco1)c1ccc2cccnc2c1O` (stereo not given)?
VACV Venus inh: inconclusive; Marburg entry inh: inconclusive; FMDV inh: -18%; Lassa entry inh: inconclusive

How did NC(=O)C1=CC2C3C=CC2(O)C(=O)OC3O1 (stereo not given) do in these assays?
VACV Venus inh: -14%; Marburg entry inh: inconclusive; VACV mCherry inh: -11%; FMDV inh: inconclusive; Lassa entry inh: 7.1µM*

What do the screens show for `CCOc1ccc(N(CC)S(=O)(=O)c2cc(Br)cc3c2N(C(C)=O)C(C)C3)cc1` (stereo not given)?
VACV Venus inh: -22%; Marburg entry inh: inconclusive; VACV mCherry inh: inconclusive; FMDV inh: 11µM*; Lassa entry inh: inconclusive

Results for CCN(CC(=O)Nc1cccc(OC)c1)c1ncnc2sc(C)c(C)c12 ?
VACV Venus inh: -22%; Marburg entry inh: inconclusive; VACV mCherry inh: -17%; FMDV inh: 20µM*; Lassa entry inh: -26%

How did CCOc1cc(CNCc2cccs2)ccc1OCC(=O)NC(C)(C)C do in these assays?
VACV Venus inh: -19%; Marburg entry inh: inconclusive; VACV mCherry inh: -8%; FMDV inh: -15%; Lassa entry inh: 15%

How did Cc1ccc(N(C(=O)CCC(=O)Nc2nccs2)C(C(=O)NC(C)(C)C)c2ccc(O)cc2)cc1 (stereo not given) do in these assays?
VACV Venus inh: -7%; Marburg entry inh: 8.9µM*; VACV mCherry inh: inactive; FMDV inh: -17%; Lassa entry inh: -15%[46.1 µM]

What do the screens show for `Cc1cnc(-n2ncc(C(=O)NCc3cccnc3)c2C)nc1-c1ccc(F)cc1`?
VACV Venus inh: -29%; VACV mCherry inh: inconclusive; FMDV inh: -26%

What do the screens show for `O=C(CCN1C(=O)S/C(=C\c2ccccc2)C1=O)NC1CCS(=O)(=O)C1` (stereo not given)?
FMDV inh: 8%

What do the screens show for `Cc1c(Cl)ccc2sc(N3CCN(C(=O)C4CC4)CC3)nc12`?
VACV Venus inh: -11%; VACV mCherry inh: -15%; FMDV inh: 0%; Lassa entry inh: -19%[46.1 µM]

What do the screens show for `Cc1[nH][nH]c(=O)c1C(c1c(C)[nH][nH]c1=O)c1cn(Cc2ccc(Cl)c(Cl)c2)c2ccccc12`?
VACV Venus inh: -21%; Marburg entry inh: 8.2µM*; VACV mCherry inh: -27%; FMDV inh: inconclusive; Lassa entry inh: inconclusive

How did C=CCCC1(C(=O)c2ccccc2)C(=O)C(CC=C(C)C)=C(OC)C(CC=C(C)C)(CCC=C(C)C)C1=O (stereo not given) do in these assays?
Marburg entry inh: -1%[14.2 µM]; Lassa entry inh: inconclusive

Results for CC(=O)Oc1ccc2nonc2c1OC(C)=O ?
VACV Venus inh: 12%; VACV mCherry inh: 26%

What do the screens show for `O=C(CCn1cnc(-c2ccccc2)c1-c1ccccc1)N/N=C/c1ccccc1O`?
Marburg entry inh: inconclusive; FMDV inh: -7%; Lassa entry inh: 23µM*

What do the screens show for `C[C@H]1O[C@@H](O[C@H]2[C@@H](O)C[C@H](O[C@H]3[C@@H](O)C[C@H](O[C@H]4CC[C@@]5(C)[C@H](CC[C@@H]6[C@@H]5C[C@@H](O)[C@]5(C)[C@@H](C7=CC(=O)OC7)CC[C@]65O)C4)O[C@@H]3C)O[C@@H]2C)C[C@H](O)[C@@H]1O`?
VACV Venus inh: 0.28µM*; Marburg entry inh: 0.13µM*; VACV mCherry inh: inconclusive; FMDV inh: inconclusive; Lassa entry inh: 0.15µM*
